Assay results taken from PubChem BioAssay (Tox21).
Unmarked numbers belong to inactive results. Inconclusive results are not listed. Entries that show only a call come without a potency. Activity calls are given as the source filed them. Unless noted, the call rests on the fitted dose curve; in most records, active means well fitted curve in the direction sought with a large enough effect in the repeat runs; inconclusive means weak or mixed curves; inactive means no such curve, though single readings can be large; an effect the other way counts as inactive or inconclusive.

What was measured:
[1] = qHTS assay to identify small molecule antagonists of the androgen receptor (AR) signaling pathway using the MDA cell line in the presence of 0.5 nM R1881 - cell viability counter screen (AID 1259242); conditions: MDA-kb2 viability, CellTiter-Fluor protease fluorescence, 16 h; series mostly up to 92.4 µM; further: nearly all actives have a fitted effect of over 45% in size
In short: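 MDA-kb2 cells (MMTV-luciferase, AR/GR responsive) were treated with compounds plus 0.5 nM R1881 (final) for 16 hr at 37C, 0% CO2. Viability was then read in the same wells as live-cell protease fluorescence (CellTiter-Fluor, 30 min).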

[2] = target: Androgen receptor (Homo sapiens) (UniProt P10275); assay: qHTS assay to identify small molecule antagonists of the androgen receptor (AR) signaling pathway using the MDA cell line in the presence of 0.5 nM R1881 (AID 1259243); conditions: MDA-kb2 MMTV-luciferase, R1881 0.5 nM, 16 h; series mostly up to 92.4 µM; further: nearly all actives have a fitted effect of over 50% in size; further: potency means the concentration at half of the fitted maximal effect
In short: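 MDA-kb2 cells (MMTV-luciferase, responsive to AR and GR) at 3,000/well, rested 5 h at 37C, 0% CO2, then given compounds plus 0.5 nM R1881 (final) for 16 hr. Luciferase read with ONE-Glo after 30 min at room temperature.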

[3] = qHTS assay to identify small molecule HDAC inhibitors (AID 1259364); conditions: HCT-116 HDAC-Glo I/II luminescence, 2 h; series mostly up to 92.4 µM; further: nearly all actives have a fitted effect of over 45% in size; further: potency means the concentration at half of the fitted maximal effect
In short: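 Wild-type HCT-116 cells, plated overnight at 37 C, exposed to compounds 2 hr at 37 C; luminogenic HDAC-Glo substrate then added 30 min at room temperature. Luminescence reports relative endogenous class I/II HDAC activity.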

[4] = qHTS assay to identify small molecule HDAC inhibitors - cell viability counter screen (AID 1259365); conditions: HCT-116 viability, CellTiter-Glo ATP luminescence, 2 h; series mostly up to 92.4 µM; further: nearly all actives have a fitted effect of over 50% in size
In short: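 Cytotoxicity was gauged in wild-type HCT-116 cells after a brief 2hr treatment with DMSO-dissolved compounds at 37C and 5% CO2, using CellTiter-Glo luminescence developed for 30min at room temperature.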

[5] = qHTS assay to identify small molecule agonists of the sonic hedgehog signaling (Shh) pathway - cell viability counter screen (AID 1259366); conditions: NIH/3T3 Gli1-Luc viability, CellTiter-Fluor, 24 h; series mostly up to 92.4 µM; further: nearly all actives have a fitted effect of over 50% in size
In short: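 Stable Gli1-Luc NIH/3T3 clone, 2,000 cells/well. Compound exposure 24hr at 37C. Read-out: CellTiter-Fluor fluorescence.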

[6] = qHTS assay to identify small molecule antagonists of the sonic hedgehog signaling (Shh) pathway - cell viability counter screen (AID 1259367); conditions: NIH/3T3 Gli1-Luc viability, CellTiter-Fluor, 24 h; series mostly up to 92.4 µM; further: nearly all actives have a fitted effect of over 55% in size
In short: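 NIH/3T3-derived Gli1-Luc reporter cells (2,000 per well) rested 4 hr at 37 C, then received DMSO compounds plus conditioned medium. After 23 hr of treatment, CellTiter-Fluor was added for 1 hr at 37C and fluorescence read.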

[7] = qHTS assay to identify small molecule agonists of the sonic hedgehog signaling (Shh) pathway (AID 1259368; calls by dose curve;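 further: NIH/3T3-derived 3T3Gli1-Luc cells carrying a stable Gli1-driven firefly luciferase reporter; nearly all actives have a fitted effect of over 15% in size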); conditions: NIH/3T3 Gli1-Luc reporter, luciferase, 24 h, active compounds read high; series mostly up to 92.4 µM
In short: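 NIH/3T3-derived 3T3Gli1-Luc cells with stably integrated Gli1-driven firefly luciferase, 2,000 cells/well, compounds added after 4 hr. Incubated 24 hr at 37C, 5% CO2; luminescence read after 30 min with luciferase reagent at room temperature.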

[8] = qHTS assay to identify small molecule antagonists of the sonic hedgehog signaling (Shh) pathway (AID 1259369; calls by dose curve; further: nearly all actives have a fitted effect of over 45% in size); conditions: NIH/3T3 Gli1-Luc reporter, Shh antagonist, luminescence 24 h; series mostly up to 92.4 µM
In short: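 NIH/3T3-derived Gli1-Luc reporter cells plated 4 h, dosed with compound, then stimulated with conditioned medium for 24 h at 37 C. Firefly luciferase luminescence read after 30 min with detection reagent at room temperature.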

[9] = qHTS assay to identify small molecule agonists of the androgen receptor (AR) signaling pathway in the presence of an antagonist - cell viability counter screen (AID 1259379); conditions: MDA-kb2 viability, CellTiter-Fluor, 16 h; series mostly up to 92.4 µM;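 further: MDA-kb2 human breast cancer cells carrying an MMTV luciferase reporter; nearly all actives have a fitted effect of over 25% in size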
In short: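 MDA-kb2 cells (MMTV-luciferase, AR/GR), 3,000/well, 5 h attachment, then 3.0 µM nilutamide (final) and compounds at 15 concentrations. Viability by CellTiter-Fluor fluorescence after 16 h at 37 °C, 0% CO2, in the reporter wells.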

[10] = qHTS assay to identify small molecule antagonists of the estrogen receptor beta (ER-beta) signaling pathway - cell viability counter screen (AID 1259382); conditions: ER-beta-UAS-bla HEK293T viability, CellTiter-Glo luminescence, 16 h; series mostly up to 92.4 µM; further: nearly all actives have a fitted effect of over 55% in size
In short: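 ER-beta-UAS-bla HEK293T cells in 2% charcoal-stripped FBS medium, treated with compound plus 1 nM 17-beta-estradiol for 16 h at 37C. Viability read by CellTiter-Glo luminescence after 30 min at room temperature in the same wells.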

[11] = qHTS assay to identify small molecule agonists or antagonists of the thyroid stimulating hormone receptor (TSHR) signaling pathway - wild type cell line counter screen (AID 1259384; calls by dose curve); conditions: HEK293 wild type, cAMP HTRF counter-screen; series mostly up to 92.4 µM
In short: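 Wild-type HEK293 cells were plated 18 h at 37 C/5% CO2, pin-dosed with compound plus Ro20-1724 medium, held 30 min at room temperature, then given cAMP-d2 and anti-cAMP-cryptate; fluorescence was read after 1 h. Fifteen concentrations, triplicate.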

[12] = target: Thyrotropin receptor (Homo sapiens) (UniProt P16473); assay: qHTS assay to identify small molecule antagonists of the thyroid stimulating hormone receptor (TSHR) signaling pathway (AID 1259385; calls by dose curve; further: nearly all actives have a fitted effect of over 20% in size); conditions: TSHR-HEK293 cAMP HTRF, TSH-stimulated antagonist mode; series mostly up to 92.4 µM
In short: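 TSHR-HEK293 cells were plated and held 18 h at 37C/5% CO2, then given compound plus Ro20-1724 and stimulated with TSH at 1.5 ng/mL final. After 30 min at room temperature, cAMP was detected with cAMP-d2/anti-cAMP-cryptate (1 h) by fluorescence.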

[13] = qHTS assay to identify small molecule antagonists of the estrogen receptor alpha (ER-alpha) signaling pathway using the BG1 cell line in the presence of 0.1 nM 17-beta-estradiol - cell viability counter screen (AID 1259241); conditions: VM7Luc4E2 (BG1) viability, CellTiter-Fluor protease, 22 h, 0.1 nM estradiol agonist added; series mostly up to 92.4 µM; further: nearly all actives have a fitted effect of over 40% in size
In short: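 Viability in VM7Luc4E2 cells after 22 hr compound exposure under 0.1 nM 17beta-estradiol stimulation, by CellTiter-Fluor.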

[14] = target: Estrogen receptor beta (Homo sapiens) (UniProt Q92731); assay: qHTS assay to identify small molecule agonists of the estrogen receptor beta (ER-beta) signaling pathway (AID 1259377; active means well fitted activation curve with a large enough effect in the signal ratio in the repeat runs, not every such curve was filed as active; the % refers to the signal ratio); conditions: ER-beta-UAS-bla HEK293T, beta-lactamase FRET ratio, 16 h; series mostly up to 92.4 µM
In short: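 Measured by fluorescence intensity from a B/G FRET beta-lactamase substrate (2 h, room temperature) in ER-beta-UAS-bla HEK293T cells treated with DMSO-dissolved compounds for 16 hr at 37C and 5% CO2.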

[15] = target: Estrogen receptor beta (Homo sapiens) (UniProt Q92731); assay: qHTS assay to identify small molecule antagonists of the estrogen receptor beta (ER-beta) signaling pathway (AID 1259378; active means well fitted inhibition curve with a large enough effect in the signal ratio in the repeat runs, not every such curve was filed as active; the % refers to the signal ratio); conditions: ER-beta-UAS-bla HEK293T, beta-lactamase FRET ratio, 16 h; series mostly up to 92.4 µM
In short: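 ER-beta-UAS-bla HEK293T (GripTite) cells in 2% charcoal-stripped FBS medium were preincubated 6 hr at 37C, dosed with compound, then stimulated with 1 nM E2 (final) for 16 hr; beta-lactamase reporter read by B/G FRET fluorescence after 2 hr substrate loading.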

[16] = target: Androgen receptor (Homo sapiens) (UniProt P10275); assay: qHTS assay to identify small molecule agonists of the androgen receptor (AR) signaling pathway in the presence of an antagonist (AID 1259381; calls by dose curve; further: nearly all actives have a fitted effect of over 15% in size); conditions: MDA-kb2 MMTV-luciferase, AR agonist + nilutamide, 16 h; series mostly up to 92.4 µM
In short: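 MDA-kb2 cells carrying MMTV-luciferase (AR/GR responsive), 3,000 cells/well, co-treated with 3.0 uM nilutamide final. Compounds at 15 concentrations, 16 hr at 37C without CO2. Luciferase luminescence read after 30 min with ONE-Glo.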

[17] = target: Estrogen receptor (Homo sapiens) (UniProt P03372); assay: qHTS assay to identify small molecule antagonists of the estrogen receptor alpha (ER-alpha) signaling pathway using the BG1 cell line in the presence of 0.1 nM 17-beta-estradiol (AID 1259244); conditions: VM7Luc4E2 (BG1) ERE-luciferase, antagonist mode, 0.1 nM E2, 22 h; series mostly up to 92.4 µM; further: nearly all actives have a fitted effect of over 50% in size
In short: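 VM7Luc4E2 cells (endogenous full-length ER-alpha, 4×ERE-luciferase), kept 5 days in phenol red-free, charcoal-stripped FBS medium; 4,000 cells/well. Compounds added with 0.1 nM (final) 17beta-estradiol, 22 hr at 37C; luminescence read with ONE-Glo after 30 min.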

[18] = qHTS assay to identify small molecule agonists of the estrogen receptor beta (ER-beta) signaling pathway - cell viability counter screen (AID 1259380); conditions: ER-beta-bla HEK293T viability, CellTiter-Glo luminescence, 16 h; series mostly up to 92.4 µM; further: nearly all actives have a fitted effect of over 30% in size
In short: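 ER-beta-UAS-bla HEK293T cells in medium with 2% charcoal-stripped FBS, pre-incubated 6 hr, then treated 16 hr at 37C. Cytotoxicity read in the same wells by CellTiter-Glo luminescence after 30 min at room temperature.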

[19] = target: Estrogen receptor (Homo sapiens) (UniProt P03372); assay: qHTS assay to identify small molecule agonists of the estrogen receptor alpha (ER-alpha) signaling pathway in the presence of an antagonist (AID 1259383; calls by dose curve; further: top concentration of the series differs between compounds; nearly all actives have a fitted effect of over 15% in size); conditions: VM7Luc4E2 cells, ERE-luciferase, +ICI-182,780, 22 h; series mostly up to 92.4 µM
In short: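 VM7Luc4E2 cells express endogenous full-length ER-alpha with an ERE-luciferase reporter and were hormone-deprived for 5 days. Compounds at 15 concentrations were added with 10.0nM ICI-182,780 for 22hr at 37C. Luminescence was read with ONE-Glo.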

[20] = qHTS assay to identify small molecule phospholipidosis (PLD) inducers (AID 1259344; active means well fitted curve in the direction sought with a large enough effect; an effect the other way counts as inactive or inconclusive); conditions: HepG2 phospholipidosis, LipidTOX Red imaging, 24 h; series mostly up to 38.3 µM
In short: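 HepG2 cells on collagen I, attached 4 h at 37 C, were co-treated with compound and LipidTOX Red dye for 24 h at 37 C, then fixed with paraformaldehyde plus Hoechst 33342 and imaged by high-content microscopy for phospholipid accumulation.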

Sequence of Estrogen receptor beta (Homo sapiens) (Q92731 whole entry, looked up): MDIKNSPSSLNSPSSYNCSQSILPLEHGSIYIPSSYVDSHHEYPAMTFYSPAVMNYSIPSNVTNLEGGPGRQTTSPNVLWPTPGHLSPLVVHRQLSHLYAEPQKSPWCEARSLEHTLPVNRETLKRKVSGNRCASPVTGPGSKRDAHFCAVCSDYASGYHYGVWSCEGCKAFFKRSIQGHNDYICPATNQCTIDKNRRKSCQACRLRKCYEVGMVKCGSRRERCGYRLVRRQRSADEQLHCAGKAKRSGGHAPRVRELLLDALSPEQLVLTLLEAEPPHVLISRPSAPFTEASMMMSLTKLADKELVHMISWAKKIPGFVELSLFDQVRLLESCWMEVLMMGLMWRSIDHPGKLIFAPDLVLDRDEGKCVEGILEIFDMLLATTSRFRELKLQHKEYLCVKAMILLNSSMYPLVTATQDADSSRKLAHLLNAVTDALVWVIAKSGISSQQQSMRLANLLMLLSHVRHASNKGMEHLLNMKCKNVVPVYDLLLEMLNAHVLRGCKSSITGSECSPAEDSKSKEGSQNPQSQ
Sequence of Thyrotropin receptor (Homo sapiens) (P16473 whole entry, looked up): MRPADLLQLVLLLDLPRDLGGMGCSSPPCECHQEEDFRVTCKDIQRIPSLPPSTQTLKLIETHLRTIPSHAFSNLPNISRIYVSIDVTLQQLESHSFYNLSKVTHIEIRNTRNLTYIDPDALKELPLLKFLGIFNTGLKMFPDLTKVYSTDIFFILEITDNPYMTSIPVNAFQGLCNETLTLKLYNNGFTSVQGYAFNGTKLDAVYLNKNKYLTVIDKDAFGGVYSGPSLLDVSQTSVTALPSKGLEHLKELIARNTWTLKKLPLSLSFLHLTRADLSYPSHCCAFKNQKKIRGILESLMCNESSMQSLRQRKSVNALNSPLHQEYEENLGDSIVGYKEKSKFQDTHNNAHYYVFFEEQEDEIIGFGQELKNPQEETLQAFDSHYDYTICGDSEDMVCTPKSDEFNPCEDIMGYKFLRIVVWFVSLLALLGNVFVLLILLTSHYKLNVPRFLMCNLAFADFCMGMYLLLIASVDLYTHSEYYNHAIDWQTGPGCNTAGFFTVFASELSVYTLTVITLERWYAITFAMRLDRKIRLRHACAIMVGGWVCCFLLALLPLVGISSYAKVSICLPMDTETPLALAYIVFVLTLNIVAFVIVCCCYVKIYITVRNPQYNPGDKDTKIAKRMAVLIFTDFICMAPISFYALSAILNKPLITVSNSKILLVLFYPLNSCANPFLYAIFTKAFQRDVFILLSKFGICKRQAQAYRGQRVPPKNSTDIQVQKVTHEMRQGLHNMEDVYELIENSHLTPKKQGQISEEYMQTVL
Sequence of Androgen receptor (Homo sapiens) (P10275 whole entry, looked up): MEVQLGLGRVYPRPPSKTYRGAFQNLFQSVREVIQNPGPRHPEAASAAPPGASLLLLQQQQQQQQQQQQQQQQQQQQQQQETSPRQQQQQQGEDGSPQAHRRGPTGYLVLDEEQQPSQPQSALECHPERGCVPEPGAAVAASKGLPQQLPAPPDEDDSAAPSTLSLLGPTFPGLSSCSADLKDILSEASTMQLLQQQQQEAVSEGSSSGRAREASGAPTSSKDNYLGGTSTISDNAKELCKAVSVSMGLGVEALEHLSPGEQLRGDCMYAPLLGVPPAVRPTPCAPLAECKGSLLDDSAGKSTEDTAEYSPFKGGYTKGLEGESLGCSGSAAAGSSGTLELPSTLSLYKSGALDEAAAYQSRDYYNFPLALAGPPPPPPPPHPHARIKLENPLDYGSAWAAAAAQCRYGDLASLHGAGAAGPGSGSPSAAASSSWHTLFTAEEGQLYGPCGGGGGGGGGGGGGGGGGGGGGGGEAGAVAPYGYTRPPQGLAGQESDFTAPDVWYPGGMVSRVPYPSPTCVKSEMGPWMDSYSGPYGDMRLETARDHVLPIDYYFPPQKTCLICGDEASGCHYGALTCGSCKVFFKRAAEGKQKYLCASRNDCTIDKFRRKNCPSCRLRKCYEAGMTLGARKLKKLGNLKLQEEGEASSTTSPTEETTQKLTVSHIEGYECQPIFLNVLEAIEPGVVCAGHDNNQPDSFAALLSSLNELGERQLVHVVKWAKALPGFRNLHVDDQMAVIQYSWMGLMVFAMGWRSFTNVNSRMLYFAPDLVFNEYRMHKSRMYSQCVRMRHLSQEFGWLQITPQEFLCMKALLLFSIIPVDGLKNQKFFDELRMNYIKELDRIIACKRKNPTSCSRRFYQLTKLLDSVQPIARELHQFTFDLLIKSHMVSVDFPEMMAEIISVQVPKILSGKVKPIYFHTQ
Sequence of Estrogen receptor (Homo sapiens) (P03372 whole entry, looked up): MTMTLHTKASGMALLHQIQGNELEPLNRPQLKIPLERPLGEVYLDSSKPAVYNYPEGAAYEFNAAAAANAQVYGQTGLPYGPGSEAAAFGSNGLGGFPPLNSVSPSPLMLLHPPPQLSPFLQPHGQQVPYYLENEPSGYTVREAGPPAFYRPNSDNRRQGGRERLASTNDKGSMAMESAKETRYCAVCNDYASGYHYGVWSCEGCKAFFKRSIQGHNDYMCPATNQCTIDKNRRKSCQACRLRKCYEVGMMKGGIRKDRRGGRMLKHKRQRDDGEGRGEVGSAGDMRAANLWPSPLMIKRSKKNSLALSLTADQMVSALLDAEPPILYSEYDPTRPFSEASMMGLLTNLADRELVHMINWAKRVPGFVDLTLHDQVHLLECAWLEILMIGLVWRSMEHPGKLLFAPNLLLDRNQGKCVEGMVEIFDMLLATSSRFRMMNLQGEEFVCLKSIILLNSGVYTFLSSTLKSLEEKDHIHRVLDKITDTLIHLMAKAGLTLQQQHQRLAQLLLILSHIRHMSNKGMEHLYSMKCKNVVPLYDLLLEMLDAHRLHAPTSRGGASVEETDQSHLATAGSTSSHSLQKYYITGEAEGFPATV

| Compound | outcome [1] | Potency [2] | Potency [3] | outcome [4] | Potency [5] | Potency [6] | outcome [7] | Potency [8] | Potency [9] | Potency [10] | Potency [11] | Potency [12] | outcome [13] | outcome [14] | Potency [15] | Potency [16] | Potency [17] | Potency [18] | Potency [19] | outcome [20] |
| --- | --- | --- | --- | --- | --- | --- | --- | --- | --- | --- | --- | --- | --- | --- | --- | --- | --- | --- | --- | --- |
| CNC(=O)N(C)c1nc2ccccc2s1 | inactive | inactive | 0.545 µM (active) | inactive | inactive | inactive | inactive | inactive | inactive | inactive | inactive | inactive |  |  |  |  |  |  |  |  |
| CNC(=O)Oc1c(C(C)(C)C)cc(C)cc1C(C)(C)C |  | inactive | inactive | inactive | inactive | inactive | inactive | inactive | inactive |  | inactive | inactive | inactive | inactive | inactive | inactive |  |  |  |  |
| Nc1n[nH]c(N)n1 |  |  | inactive | inactive | inactive | inactive |  | inactive |  | inactive | inactive | inactive | inactive | inactive | inactive |  |  |  |  |  |
| C#CCN1C(=O)COc2cc(F)c(N3C(=O)C4=C(CCCC4)C3=O)cc21 | inactive | inactive | inactive | inactive | inactive | inactive | inactive |  | inactive | inactive | inactive | inactive |  | inactive |  | inactive | inactive | inactive | inactive |  |
| CCS(=O)(=O)C(C)(C)S(=O)(=O)CC | inactive |  | inactive | inactive | inactive | inactive | inactive | inactive | inactive | inactive | inactive | inactive |  | inactive | inactive |  | inactive | inactive | inactive | inactive |
| CCC#N |  |  | inactive | inactive | inactive | inactive | inactive | inactive | inactive | inactive | inactive | inactive | inactive |  | inactive |  |  | inactive |  |  |
| CCC(C)(C)c1cc(-n2nc3ccccc3n2)c(O)c(C(C)(C)CC)c1 | inactive | 39.2 µM (active) | inactive | inactive |  | inactive | inactive | inactive | inactive | inactive | inactive | inactive |  | inactive | inactive | inactive |  |  |  |  |
| CCOC(=O)N(C)C(=O)CSP(=S)(OCC)OCC |  |  | inactive | inactive | inactive | inactive | inactive | inactive | inactive | inactive |  |  | inactive | inactive | inactive |  |  |  |  |  |
| CC(CCc1ccccc1)NC(C)C(O)c1ccc(O)cc1 (stereo unspecified) | inactive |  | inactive | inactive |  | inactive | inactive | inactive | inactive | inactive | inactive | inactive |  |  |  |  | inactive |  | inactive | inactive |
